# Results reported in PubChem BioAssay (EPA / NIEHS).
# Results filed as inconclusive are left out. Activity calls are given as the source filed them. Rule for the calls, unless noted: active = hit-call score of the fitted dose curve at least 0.9, where 1 is the maximum; inconclusive = response in the unintended direction; inactive = score below 0.9.
# Columns and labels:
# [1] = Tanguay_ZF_120hpf_CIRC_legacy: (Legacy) Oregon State University Tanguay Lab 120 Hour Post-fertilization zebrafish Assay for Circulatory Malformation (AID 2283651)
# How it was run: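 Dechorionated wild-type 5D zebrafish embryos, one per well, statically exposed from 6 to 120 hpf at 28C with 0.64% DMSO; circulatory malformation scored present/absent by brightfield microscopy at 120 hpf, dead embryos excluded.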
# [2] = read-out: kallikrein-3 (KLK3), KLK3 (gene 354); experiment: LTEA_HepaRG_KLK3: Life Technologies and Expression Analysis (LTEA) Assay for kallikrein-3 (KLK3) using HepaRG (AID 2283652; active = hit-call score of the fitted dose curve at least 0.9, where 1 is the maximum; inactive = score below 0.9); conditions: mRNA level, 48 h; actives raise or lower the signal
# How it was run: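 Differentiated human HepaRG cells in serum-free induction medium exposed 48 h in duplicate, eight-point half-log series from 100 uM in 0.5% DMSO. KLK3 mRNA by qRT-PCR, normalised to ACTB, GAPDH, POLR2A; bidirectional fit versus DMSO.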
# [3] = read-out: solute carrier (SLC22A6), SLC22A6 (gene 9356); experiment: LTEA_HepaRG_SLC22A6: Life Technologies and Expression Analysis (LTEA) Assay for solute carrier (SLC22A6) using HepaRG (AID 2283653; active = hit-call score of the fitted dose curve at least 0.9, where 1 is the maximum; inactive = score below 0.9); conditions: mRNA level, 48 h; actives raise or lower the signal
# How it was run: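 Differentiated human HepaRG cells were exposed for 48 h in serum-free induction medium to eight concentrations (top 100 uM, half-log steps, 0.5% DMSO), in duplicate. SLC22A6 mRNA was quantified by qRT-PCR, normalised to ACTB, GAPDH and POLR2A, and fitted bidirectionally against DMSO.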
# [4] = Tanguay_ZF_120hpf_SWIM_legacy: (Legacy) Oregon State University Tanguay Lab 120 Hour Post-fertilization zebrafish Assay for Swim Bladder Malformation (AID 2283654);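 note: swim bladder malformation in each larva scored yes or no under brightfield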
# How it was run: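 Embryos lacking chorions were exposed individually and statically to test chemical from 6 to 120 hpf at 28C, with 0.64% DMSO as vehicle. At 120 hpf, swim bladder malformation was recorded as present or absent by brightfield microscopy.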
# [5] = Tanguay_ZF_120hpf_TRUN_legacy: (Legacy) Oregon State University Tanguay Lab 120 Hour Post-fertilization zebrafish Assay for Truncated Body (AID 2283655)
# How it was run: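 Tropical 5D wild-type embryos, dechorionated with pronase at 4 hpf, were placed singly in wells at 6 hpf and statically exposed at 28C until 120 hpf, final DMSO 0.64%. Truncated body was scored present/absent by brightfield microscopy.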
# [6] = read-out: solute carrier (SLC10A1), SLC10A1 (gene 6554); experiment: LTEA_HepaRG_SLC10A1: Life Technologies and Expression Analysis (LTEA) Assay for solute carrier (SLC10A1) using HepaRG (AID 2283657; active = hit-call score of the fitted dose curve at least 0.9, where 1 is the maximum; inactive = score below 0.9); conditions: mRNA level, 48 h; actives raise or lower the signal
# How it was run: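 Transcript levels were measured by qRT-PCR after human HepaRG cells received test chemical for 48 hours, up to 100 uM in half-log dilutions. Values come from bidirectional concentration-response fitting relative to 0.5% DMSO vehicle.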
# [7] = read-out: matrix metalloproteinase-1 (MMP1), MMP1 (gene 4312); experiment: LTEA_HepaRG_MMP1: Life Technologies and Expression Analysis (LTEA) Assay for matrix metalloproteinase-1 (MMP1) using HepaRG (AID 2283658; active = hit-call score of the fitted dose curve at least 0.9, where 1 is the maximum; inactive = score below 0.9); conditions: mRNA level, 48 h; actives raise or lower the signal
# How it was run: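 Differentiated HepaRG cells, plated 48 h then switched to serum-free induction medium, were exposed in duplicate for 48 h to eight half-log concentrations up to 100 uM in 0.5% DMSO; MMP1 mRNA measured by qRT-PCR, normalized to ACTB, GAPDH, POLR2A.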
# [8] = read-out: Cytochrome P450 (CYP24A1_1), CYP24A1 (gene 1591); experiment: LTEA_HepaRG_CYP24A1_1: Life Technologies and Expression Analysis (LTEA) Assay for Cytochrome P450 (CYP24A1_1) using HepaRG (AID 2283671; active = hit-call score of the fitted dose curve at least 0.9, where 1 is the maximum; inactive = score below 0.9); conditions: mRNA level, 48 h; actives raise or lower the signal
# How it was run: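 In this test, gene induction or suppression of CYP24A1 in human HepaRG liver cells is measured by qRT-PCR after 48 h chemical treatment (eight concentrations, maximum 100 uM). Values are fitted bidirectionally relative to DMSO.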
# [9] = CCTE_Padilla_ZF_144hpf_TERATOSCORE: (Legacy) CCTE's 144 Hour Post-fertilization zebrafish Assay Teratoscore, Padilla Lab (AID 2283679; active = hit-call score of the fitted dose curve at least 0.9, where 1 is the maximum; inactive = score below 0.9;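 note: zebrafish embryos with chorions exposed by immersion from 6-8 hpf to 5 dpf with daily renewal; teratogenicity score from eye scoring of death hatching and malformations at 144 hpf; higher score means more developmental defects relative to DMSO baseline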)
# How it was run: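 Larvae scored by eye at 144 hpf for death, hatching and malformations after a day in clean Hanks'. Before that, daily-renewed exposure at 80 uM (0.4% DMSO, 26C) from roughly 6-8 hpf through 5 dpf, 4 embryos per chemical.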
# [10] = Tanguay_ZF_120hpf_ActivityScore_legacy: (Legacy) Oregon State University Tanguay Lab 120 Hour Post-fertilization zebrafish Assay Score for Activity (AID 2283742);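 for AC50: static exposure from 6 hpf until 120 hpf at 28 °C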
# How it was run: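 Embryos are staged, enzymatically dechorionated at 4 hpf, placed individually at 6 hpf, then held in test chemical (0.64% DMSO) at 28C until 120 hpf. Mortality and malformations are scored by brightfield, with non-mortality endpoints skipped for dead embryos.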
# [11] = system: Thyroperoxidase (TPO), gene 54314; experiment: CCTE_Simmons_AUR_rTPO: CCTE's Amplex UltraRed Assay for Thyroperoxidase (TPO) Inhibition, Simmons Lab (AID 2283662);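 for AC50: potency for loss of signal meaning inhibition of peroxidase activity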
# How it was run: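 Rat thyroid microsomes (5 ug protein) were incubated with test compound (8 concentrations, 5 nM–87.5 uM final, 0.5% DMSO), 25 uM Amplex UltraRed and 300 uM H2O2 in 200 mM phosphate buffer for 30 min at 37C in the dark; fluorescence read at 544/590 nm.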
# [12] = CCTE_Simmons_CellTiterGLO_HEK293T: Viability Assessment in CCTE's Assays for Thyroperoxidase (TPO) Inhibition, Simmons Lab (AID 2283665);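 for AC50: cells exposed to compound for 24 h before readout; actives reduce ATP signal below DMSO vehicle meaning cytotoxicity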
# How it was run: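 HEK293T cells in DMEM with 1% FBS, dosed 24 h at 37C with 8 concentrations, 5 nM–87.5 uM final, 0.5% DMSO. ATP measured by CellTiter Glo luminescence; loss of signal vs DMSO, three biological replicates.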
# [13] = STM_H9_OrnithineISnorm_perc: Stemina devTOX quickPredict H9 human embryonic stem cell (hESC)-based Assay for Ornithine (ORN) Metabolite Biomarker, Normalized (AID 2283712; active = hit-call score of the fitted dose curve at least 0.9, where 1 is the maximum; inactive = score below 0.9;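 note: ornithine released into spent medium during last day measured by mass spectrometry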)
# How it was run: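 Undifferentiated H9 hESCs exposed 72 h with daily media and compound renewal; final 24-h conditioned medium analysed by UPLC-HRMS. Ornithine peak area normalised to spiked C13 standard and to median 0.1% DMSO control; viability by CellTiter-Fluor.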
# [14] = STM_H9_CystineISnorm_perc: Stemina devTOX quickPredict H9 human embryonic stem cell (hESC)-based Assay for Cystine (CYSS) Metabolite Biomarker, Normalized (AID 2283713; active = hit-call score of the fitted dose curve at least 0.9, where 1 is the maximum; inactive = score below 0.9)
# How it was run: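 Undifferentiated H9 hESCs exposed 72 h, compound and media replaced every 24 h; final 24-h media analysed by UPLC-HRMS. Cystine normalized to C13 spike-in standard and median 0.1% DMSO control.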
# [15] = STM_H9_OrnCyssISnorm_ratio: Stemina devTOX quickPredict H9 human embryonic stem cell (hESC)-based Assay for Ornithine (ORN):Cystine (CYSS) Ratio (AID 2283714)
# How it was run: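 Steps: H9 hESCs in pluripotent state dosed 72h, medium plus compound renewed every 24h; conditioned medium from the final 24h deproteinized in 40% acetonitrile; ORN and CYSS quantified by UPLC-HRMS with C13 spike-ins; ratio relative to vehicle.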
compound,measurement,setting,value
CCCCC=O,outcome,[1],inactive
same,outcome,[2],inactive
same,outcome,[3],inactive
same,outcome,[4],inactive
same,outcome,[5],inactive
same,outcome,[6],inactive
same,outcome,[7],inactive
same,outcome,[8],inactive
same,AC50,[9],105 µM (active)
same,outcome,[10],inactive
N=C(N)c1ccc(OCCCCCOc2ccc(C(=N)N)cc2)cc1,outcome,[1],inactive
same,outcome,[4],inactive
same,outcome,[5],inactive
same,AC50,[9],41.4 µM (active)
same,outcome,[10],inactive
Cc1cc(C(C)(C)C)c(O)c(C(C)(C)C)c1,AC50,[11],2.84 µM (active)
same,AC50,[12],24.5 µM (active)
Cc1cc(Cc2cc(C)cc(C(C)(C)C)c2O)c(O)c(C(C)(C)C)c1,AC50,[11],1.04 µM (active)
same,AC50,[12],6.57 µM (active)
CN(Cc1cnc2nc(N)nc(N)c2n1)c1ccc(C(=O)N[C@@H](CCC(=O)O)C(=O)O)cc1,outcome,[1],inactive
same,outcome,[4],inactive
same,outcome,[5],inactive
same,AC50,[11],9.76 µM (active)
same,AC50,[12],0.0489 µM (active)
same,AC50,[13],0.0773 µM (active)
same,AC50,[14],0.0873 µM (active)
same,AC50,[15],0.0863 µM (active)
same,outcome,[10],inactive
CCCCCCCCCCCC,AC50,[11],43.8 µM (active)
same,AC50,[12],31.8 µM (active)
CC(=O)Nc1ccc(O)cc1,outcome,[1],inactive
same,outcome,[4],inactive
same,outcome,[5],inactive
same,outcome,[10],inactive
CN(C)CCOC(c1ccccc1)c1ccccc1,outcome,[4],inactive
same,AC50,[5],24.8 µM (active)
same,AC50,[15],1.55 µM (active)
same,AC50,[10],202 µM (active)
CCc1cccc(CC)c1N(COC)C(=O)CS(=O)(=O)O,outcome,[11],inactive
same,outcome,[12],inactive
CCCCc1oc2ccccc2c1C(=O)c1cc(I)c(OCCN(CC)CC)c(I)c1,outcome,[5],inactive
same,AC50,[9],7.89 µM (active)
same,AC50,[15],5 µM (active)
same,outcome,[10],inactive
